Data taken from PubChem BioAssay (NCATS).
Records with an inconclusive call do not appear. Calls of active or inactive are those of the source. Calls come from the whole dose curve; tested in HEK293 reporter line.

Key:
[1] = qHTS for Inhibitors of the Functional Ribonucleoprotein Complex (vRNP) of Lassa (LASV) Arenavirus: LASV Primary Screen - GLuc reporter signal (AID 1347082); conditions: LASV minigenome vRNP, Gaussia luciferase reporter; series mostly up to 57.5 µM; note: nearly all actives have a fitted effect of over 60% in size
[2] = qHTS for Inhibitors of the Functional Ribonucleoprotein Complex (vRNP) of Lassa (LASV) Arenavirus: Viability assay - alamar blue signal for LASV Primary Screen (AID 1347083); conditions: cell viability, alamar blue fluorescence (LASV minigenome counter-screen); series mostly up to 57.5 µM; note: nearly all actives have a fitted effect of over 80% in size
[3] = qHTS for Inhibitors of the Functional Ribonucleoprotein Complex (vRNP) of Lymphocytic Choriomeningitis Arenaviruses (LCMV): Viability assay - alamar blue signal for LCMV Primary Screen (AID 1347085); conditions: alamar blue viability counter-screen, LCMV vRNP screen cells; series mostly up to 57.5 µM; note: nearly all actives have a fitted effect of over 80% in size

Measured: Potency

CC(C(=O)O)c1ccc2c(c1)[nH]c1ccc(Cl)cc12 (configuration not stated)
inactive: all assays above

O=C1CC2(CCCC2)CC(=O)N1
inactive: all assays above

OC[C@@H](O)[C@@H](O[C@@H]1O[C@H](CO)[C@H](O)[C@H](O)[C@H]1O)[C@H](O)[C@@H](O)CO
inactive: all assays above

O=C1NCC2(CCN(CCc3ccccc3)CC2)O1
inactive: all assays above

COc1ccc(S(=O)(=O)Nc2nnc(CC(C)C)s2)cc1
inactive: all assays above

CC(C)(C)NCC(O)COc1ccccc1OCC1CCCO1 (configuration not stated)
inactive: all assays above

CC1(C)O[C@H]2CC(=O)OC[C@]23[C@H]2CC[C@@]4(C)[C@H](c5ccoc5)OC(=O)[C@H]5O[C@]54[C@]2(C)C(=O)C[C@@H]13
inactive: all assays above

O=C(CN1CCNCC1)NC1CCCCC1
inactive: all assays above

NCc1ccc(S(N)(=O)=O)cc1
inactive: all assays above

CC(CC(C#N)(c1ccccc1)C(C)C)N(C)C (configuration not stated)
inactive: all assays above

NC/C=C/C(=O)O
inactive: all assays above

Cc1c(N(C)CS(=O)(=O)O)c(=O)n(-c2ccccc2)n1C
inactive: all assays above

Cc1cc(NS(=O)(=O)c2ccc(N)cc2)no1
inactive: all assays above

Nc1c[n+](N2CCOCC2)no1
inactive: all assays above

CCCCC(CC)COC(=O)c1ccccc1O (configuration not stated)
inactive: all assays above

O=C(CS(=O)Cc1ccco1)NC/C=C\COc1cc(CN2CCCCC2)ccn1 (configuration not stated)
inactive: all assays above

CNCCCC12CCC(c3ccccc31)c1ccccc12
inactive: all assays above

Cc1cccc(C)c1NC(=O)c1cc(S(N)(=O)=O)c(Cl)cc1O
inactive: all assays above

Cc1ccc(S(=O)(=O)NC(=O)NC2CCCCCCC2)cc1
inactive: all assays above

O=c1[nH]c(=O)n([C@H]2C[C@H](O)[C@@H](CO)O2)cc1Br
inactive: all assays above

COc1cc(C)c(Cc2cnc(N)nc2N)cc1OC
inactive: all assays above

COc1ccc(NS(=O)(=O)c2ccc(N)cc2)nn1
inactive: all assays above

CC1(C)OC[C@@H]2O[C@@]3(C(=O)O)OC(C)(C)O[C@H]3[C@@H]2O1
inactive: all assays above

O=C(O)c1[nH]n(-c2ccc(S(=O)(=O)O)cc2)c(=O)c1N=Nc1ccc(S(=O)(=O)O)cc1
inactive: all assays above

C[C@]12C=CC(=O)C=C1CC[C@@H]1[C@@H]2[C@@H](O)C[C@@]2(C)[C@H]1CC[C@]2(O)C(=O)CO
inactive: all assays above

Nc1nc(N)c(-c2ccccc2)s1
inactive: all assays above

CCO[C@H](Cc1ccc(OCCc2ccc(OS(C)(=O)=O)cc2)cc1)C(=O)O
inactive: all assays above

CO[C@@]1(NC(=O)CSCC#N)C(=O)N2C(C(=O)O)=C(CSc3nnnn3C)CS[C@@H]21
inactive: all assays above

CC1(C)S[C@@H]2[C@H](NC(=O)C(c3ccccc3)S(=O)(=O)O)C(=O)N2[C@H]1C(=O)O (some centres not stated)
inactive: all assays above

CC(C)c1ccc2oc3nc(N)c(C(=O)O)cc3c(=O)c2c1
inactive: all assays above

O=C(O)c1ccccc1C(=O)Nc1ccc(S(=O)(=O)Nc2nccs2)cc1
inactive: all assays above

CCOC(=O)NNc1ccc(N(CC)CC(C)O)nn1 (configuration not stated)
inactive: all assays above

Nc1ncnc2c1ncn2Cc1c(F)cccc1Cl
inactive: all assays above

O=C1c2c(O)cccc2Cc2cccc(O)c21
inactive: all assays above

Cc1cnc(NS(=O)(=O)c2ccc(N)cc2)nc1
inactive: all assays above

Cc1onc(-c2ccccc2)c1-c1ccc(S(N)(=O)=O)cc1
inactive: all assays above

C[C@H]1C[C@@H]2[C@H]([C@@H](O)C[C@@]3(C)[C@H]2CC[C@]3(O)C(=O)CO)[C@@]2(C)C=CC(=O)C=C12
inactive: all assays above

CC(C)NCC(O)c1ccc(NS(C)(=O)=O)cc1 (configuration not stated)
inactive: all assays above

CO/N=C(/C(=O)N[C@@H]1C(=O)N2C(C(=O)[O-])=C(C[n+]3ccn4ncccc43)CS[C@H]12)c1nsc(N)n1
inactive: all assays above
